# Source: PubChem BioAssay
# G9a block: blocks human histone lysine methyltransferase G9a; Q96KQ7; G9a H3K9 monomethylation, AlphaScreen, 2 h; Potency, µM (doses to about 102 µM), usual class: inhibitors; actives 8.8% (n = 350,000); AID 504332; note: nearly all actives have a fitted effect of over 75% in size
# Target sequence (Q96KQ7 913-1193 limits assumed): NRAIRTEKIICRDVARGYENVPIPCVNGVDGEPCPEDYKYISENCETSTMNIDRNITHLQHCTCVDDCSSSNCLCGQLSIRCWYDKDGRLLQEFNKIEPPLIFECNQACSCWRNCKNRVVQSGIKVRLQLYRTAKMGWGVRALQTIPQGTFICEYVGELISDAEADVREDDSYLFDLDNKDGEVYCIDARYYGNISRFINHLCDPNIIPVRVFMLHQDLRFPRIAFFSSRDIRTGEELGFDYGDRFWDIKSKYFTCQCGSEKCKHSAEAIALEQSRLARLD
#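 Compounds were preincubated with 20 nM G9a for 15 min, after which biotinylated H3K9 peptide (500 nM) and SAM (20 uM) started a 2 h room-temperature reaction. Monomethylated product was quantified by antibody-based AlphaScreen chemiluminescence.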
# JMJD2A Tudor inh: inhibitors of human JMJD2A Tudor domain. AlphaScreen JMJD2A-Tudor / H3K4me3 peptide binding. Potency, µM (doses to about 114 µM), actives largely listed as inhibitors. actives 4.4% (n = 390,000); note: nearly all actives have a fitted effect of over 50% in size
# HP1b binding inh: blocks HP1-beta chromodomain binding to methylated histone tails; AlphaScreen HP1-beta / biotin-H3K9me3 peptide binding; Potency, µM (doses to about 114 µM), most hits filed as inhibitors; actives 0.56% (n = 390,000); note: nearly all actives have a fitted effect of over 70% in size
# Target sequence (P83916 whole entry, looked up): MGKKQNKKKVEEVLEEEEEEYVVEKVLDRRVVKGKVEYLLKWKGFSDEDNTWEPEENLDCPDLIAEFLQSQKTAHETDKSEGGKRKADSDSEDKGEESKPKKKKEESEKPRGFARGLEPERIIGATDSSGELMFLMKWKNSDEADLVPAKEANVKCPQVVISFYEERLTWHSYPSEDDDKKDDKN
#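 AlphaScreen: HP1-beta (50 nM) preformed 30 min with biotin-H3(1-18)K9me3 peptide (50 nM) in PBS pH 7.4, 0.01% Tween-20. Compound added for 30 min at RT, then streptavidin donor/nickel chelate acceptor beads (10 ug/mL) for 30 min.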
# L3MBTL1 inh: L3MBTL1 (human) inhibition; Q9Y468; AlphaScreen L3MBTL1–H3K9me1 peptide binding; Potency, µM (doses to about 57.1 µM), hits mostly inhibitors; actives 0.66% (n = 230,000); AID 485360; note: nearly all actives have a fitted effect of over 60% in size
#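 AlphaScreen assay: L3MBTL1 (50 nM final) was preincubated 30 min at room temperature with biotinylated H3(1-15)K9me1 peptide (75 nM final), then 30 min with library compounds; streptavidin donor and nickel chelate acceptor beads (10 ug/mL final) added, 30 min dark.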
# BAZ2B block: blocks human BAZ2B. Potency, µM (top dose mostly 114 µM), actives largely listed as inhibitors. Q9UIF8. actives 4.4% (n = 360,000). AlphaScreen BAZ2B-H3K14Ac peptide displacement; note: nearly all actives have a fitted effect of over 60% in size
#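 In this displacement format the biotinylated H3(5-23) peptide acetylated at Lys14 serves as ligand at 50 nM, with BAZ2B at 50 nM in PBS pH 7.4 containing 0.01% Tween-20. Donor and acceptor beads are 10 ug/mL final.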
# Hits are given with their value; – = inactive; ? = inconclusive; · = no result shown; ! = a repeat was not active; [ ] = remark or other dose. A selection: hits, their analogues and other compounds. The true share with any hit is near 11%. Calls come from the whole dose curve; as a rule, active = well fitted inhibition curve with a large enough effect; inconclusive = small, poorly fitted or top-dose-only effect; inactive = no such curve, though single readings can be large or run the other way.
SMILES,G9a block,JMJD2A Tudor inh,HP1b binding inh,L3MBTL1 inh,BAZ2B block
C/C(=N\NC(=O)c1ccccc1Cl)c1ccccn1,–,56.2µM,–,·,31.6µM
Nc1ccc(S(=O)(=O)N2CCCN(S(=O)(=O)c3ccc4c(c3)OCCO4)CC2)cc1,·,89µM,·,·,·
Cc1[nH]c2ccccc2c1C(Nc1nccs1)c1ccncc1 (stereo not drawn),–,–,–,–,?
CCN(CCO)C1CC(=O)N(c2ccccc2C)C1=O (stereo not drawn),3.98µM,39.8µM,–,–,–
COc1ccc(C(=O)NCc2nc(-c3cccc(C)c3)no2)cc1OC,–,–,–,·,–
CC(=O)Nc1ncc(N=Nc2cccc(C(F)(F)F)c2)s1,45µM,–,–,·,–
COc1cccc(-c2ccc(C#N)c(=O)[nH]2)c1,–,–,–,–,–
COC(=O)C1CCN(C(=O)COC(=O)C2CCN(S(=O)(=O)c3c(Cl)cccc3Cl)CC2)CC1,?,–,–,–,–
Cc1cc(Cl)ccc1-n1c(-c2cccnc2)n[nH]c1=S,10µM,28µM,–,–,–
Cc1ccc(Cn2c(CCNc3nc(-c4ccc(Cl)c([N+](=O)[O-])c4)cs3)nc3cc(C(=O)NCCCO)ccc32)cc1,·,35µM,–,·,·
Cn1ncc(Cl)c1C(=O)Nc1nc2ccc(Cl)cc2s1,7.9µM,–,–,–,–
CSCc1ccc(C(=O)NC(C)c2cnn(-c3ccccn3)c2C)o1 (stereo not drawn),35.5µM,–,–,·,–
Cc1onc(-c2c(Cl)cccc2Cl)c1NC(=O)NNc1ccccc1,40µM,–,–,–,–
CC(C)C1C(=O)NC(=S)N1S(=O)(=O)c1ccc(C(C)(C)C)cc1 (stereo not drawn),3.16µM,–,–,·,–
Cc1cccc(CS(=O)(=O)c2nnc([C@H](Cc3ccccc3)NC(=O)OC(C)(C)C)o2)c1,10µM,–,–,·,–
Cc1noc(C)c1S(=O)(=O)N(CC(=O)NCc1ccccc1Cl)c1ccc(C(C)C)cc1,–,–,–,·,·
Cc1nc2sc(C(c3ccco3)N3CC(C)OC(C)C3)c(O)n2n1 (stereo not drawn),25.1µM,–,–,–,–
CC[N+](C)(CC)CCC(c1ccccc1)C1CCCCC1 (stereo not drawn),?,?,?,–,50.1µM
Nc1cc(N)c(OCC(F)(F)F)cc1OCC(F)(F)F,50µM,?,?,?,?
CC1CCN(S(=O)(=O)c2cn(CC(=O)Nc3ccc(F)c(Cl)c3)c(=O)c3ccccc23)CC1,–,–,–,·,–
COc1ccc2cc(C(=O)N(C)CC(=O)Nc3ccccc3Br)ccc2c1,8.9µM,–,–,–,–
Cn1cc(S(=O)(=O)N2CCOCC2)cc1C(=O)NCc1ccc(Cl)cc1,–,–,–,–,–
COC(=O)c1sc(N2C(=O)C(=O)/C(=C(/O)c3ccc(C)cc3)C2c2ccco2)nc1C (stereo not drawn),?,63.1µM,–,·,–
COc1ccc2nc3ccccc3nc2c1N,1µM,39.8µM,39.8µM,?,28.2µM
CCOC(=O)c1c(NC(=O)CSc2nc3ccccc3[nH]2)sc2c1CC(C)(C)NC2(C)C,39.8µM,–,–,–,–
SMILES,G9a block,JMJD2A Tudor inh,HP1b binding inh,L3MBTL1 inh,BAZ2B block
COc1ccccc1C(=O)Nc1nc(N)n(-c2ccccc2)n1,–,–,–,–,?
C#CCOCCOCCOCCNc1nc(N2CCN(C(=O)[C@H]([C@@H](C)O)n3cc(CCCCN)nn3)CC2)nc(N2CCN(C(=O)[C@H]([C@@H](C)CC)n3cc(CCCN=C(N)N)nn3)CC2)n1,50.1µM,–,–,–,?
CN(C)CCCNc1cc(N2CCN(C3CCCCC3)CC2)c2noc3c2c1C(=O)c1ccccc1-3,?,35.5µM,?,·,20µM
COC(=O)c1ccc(CN2C(=O)c3ccccc3C2=O)cc1,–,–,–,–,–
Cc1cccc(CS(=O)(=O)c2ncc(Cl)c(C(=O)Nc3c(C)cccc3C)n2)c1,35µM,–,–,·,–
COc1ccccc1-c1nnc(C2CCN(S(=O)(=O)c3ccccc3)CC2)o1,?,–,–,·,–
COc1cc(NC(=O)CCc2c(C)nc3nc(-c4cc(OC)cc(OC)c4)nn3c2C)cc(OC)c1,–,–,–,·,–
Cc1cc(C)c2cc(CN(CCO)Cc3nnnn3Cc3ccc(F)cc3)c(=O)[nH]c2c1,–[12.7 µM],–,–,·,–
S=c1[nH]nc(-c2cccc(Cl)c2)n1/N=C/c1ccco1,3.5µM,32µM,–,·,–
N#Cc1ccc(OCC(=O)N2CCN(c3ccc(C(F)(F)F)cn3)CC2)cc1,?,–,–,–,–
CS(=O)(=O)c1ccc2nc(N)sc2c1,?,–,–,–,–
COc1ccc(C(C)(C)C)cc1NC(=O)CNc1cccc2ccccc12,?,44.7µM,?,–,?
Cc1ccc(S(=O)(=O)N2CCN(c3nc(-c4cccs4)nc4c3ncn4COC(=O)C(C)(C)C)CC2)cc1,·,–,–,·,·
CCn1c(-c2nn(C)cc2Cl)n[nH]c1=S,10µM,6.31µM,–,–,–
CCc1nnc(NS(=O)(=O)c2ccc(NC(=S)NC(=O)/C=C/c3ccc(C(C)C)cc3)cc2)s1,–[0.501 µM],56µM,?,–,50µM
COc1cc2[nH]c(=S)nc(NCc3ccc(Cl)cc3)c2cc1OC,–[2.33 µM],–,–,·,–
Nc1nc(NC(=O)/C=C\C(=O)O)nn1-c1ccccc1,–,–[11.4 µM],–,·,22.4µM
CC(=O)c1ccc2c(c1)C1C=CCC1C(c1ccncc1)N2 (stereo not drawn),?,?,–,–,50µM
NC(=O)CNc1n[nH]c(=S)[nH]c1=O,·,20µM,–,–,–
O=C(CO)N/N=C/c1ccccc1F,–,–,–,–,–
CCCN1CCc2c(sc3nc(SCC)n(-c4ccccc4)c(=O)c23)C1,?,–,–,·,–
CCOC(=O)c1c(-c2ccc(C)o2)csc1NC(=O)CSc1nnc(C)s1,?,–,–,–,–
O/N=C1/CCCSc2ccccc21,–,?,–,–,–
COc1ccc(-c2nc(CCNC(=O)c3ccccc3)cs2)cc1OC,–,–,–,·,–
CN(C)CCCN=c1cc(-c2ccccc2)oc2ccc(Cl)cc12,56µM,–,–,·,?
SMILES,G9a block,JMJD2A Tudor inh,HP1b binding inh,L3MBTL1 inh,BAZ2B block
CCOc1cc(CNc2ccc(O)cc2)cc(Br)c1OCc1ccccc1,?,40µM,?,·,?
CCCN(CCC)CCCNC(=O)C1CCN(S(=O)(=O)CC)CC1,–,–,–,·,–
Cc1ccc(S(=O)(=O)NCc2ccncc2)cc1,–,–,–,·,–
CN(C)CCC=C1c2ccccc2C=Cc2ccccc21,14µM!,–,–,–,–
COc1ccc(-n2nc3ccc(N)cc3n2)cc1Cl,–[0.501 µM],–,–,–[2.29 µM],–
C#CCOCCOCCOCCNc1nc(N2CCN(C(=O)[C@H]([C@@H](C)CC)n3cc(CCCN=C(N)N)nn3)CC2)nc(N2CCN(C(=O)[C@H](CCCCN)n3cc(CCC(=O)O)nn3)CC2)n1,50.1µM,–,–,–,–
COc1ccccc1CN1CCCC2(CCN(C(C)=O)CC2)C1,–[12.7 µM],·,·,·,·
